# High-throughput results: PubChem BioAssay, National Center for Advancing Translational Sciences (NCATS)
# SARS PLP yeast: SARS-CoV PLP inhibition in yeast. S. cerevisiae expressing SARS-CoV PLpro, growth rescue. Potency, µM (doses to about 32.9 µM), for the others: top-dose activity, positive = growth rescue, hits mostly activators. hit rate 0.19% among 330,000; further: 0% is about no effect; nearly all actives have a fitted effect of over 55% in size
# NS1 function inh: blocks influenza NS1 protein function; Potency, µM (doses to about 46.1 µM), for inactives: top-dose activity, positive = more growth; hit rate 0.4% among 270,000; further: actives are rising curves; nearly all actives have a fitted effect of over 50% in size
#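 Read-out: OD600 growth recovery of NS1-expressing budding yeast. Cells grown overnight at 30C in -URA glucose medium, washed, resuspended and diluted 1:100 in 2% galactose assay medium, pH 6.0. Same strain lacking NS1 served as positive control.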
# AMA1 RON2 block: AMA1-RON2 (P. falciparum) interaction inhibition. hit rate 0.2% among 360,000. AID 720542. AlphaScreen AMA1-biotinylated RON2 peptide binding. Potency, µM (top dose mostly 58.2 µM), for inactives: at the highest dose activity change, negative = inhibition, usual class: inhibitors; active means well fitted inhibition curve with a large enough effect; inconclusive means small, poorly fitted or top-dose-only effect; inactive means no such curve, though single readings can be large or run the other way;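 further: 0% = vehicle wells and -100% = peptide control; nearly all actives have a fitted effect of over 45% in size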
#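 AMA1 (3D7) with his tag at 25 nM final met compounds first, then biotinylated RON2 peptide at 25 nM; detection used donor plus acceptor beads, 10 µg/mL apiece, read by AlphaScreen after 30 min at room temperature.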
# An asterisk follows results filed as active; ? = inconclusive; · = no result given; [ ] = remark or other dose. Sampled rows, rich in hits. Any-hit rate of the full collection: about 0.65%. Unless noted, the call rests on the fitted dose curve. Potency means the concentration at half of the fitted maximal effect.
SMILES,SARS PLP yeast,NS1 function inh,AMA1 RON2 block
COc1cc(CNc2ccc(N3CCOCC3)cc2)cc(Br)c1OC,0%,3%,?
CSc1cccc(NC(=O)CN(C)S(=O)(=O)c2cnc[nH]2)c1,-5%,9%,5µM*
CCOc1ccc(NC2=C(OC)C(=O)c3ccccc3C2=O)cc1,-21%,-10%,8.9µM*
Nc1ncnc2c1ncn2[C@@H]1O[C@H](C(=O)NS(=O)(=O)c2ccccc2[N+](=O)[O-])[C@@H](O)[C@H]1O,·,·,-3%
COc1cc(OC)cc(C(=O)NC(C(=O)NNC(=O)CN(C)S(=O)(=O)c2ccc(C)cc2)C(C)C)c1 (configuration not stated),·,·,78%
NCCc1ccc(O)c(O)c1,1%,0%,?
CC1CC(C)CN(S(=O)(=O)N2CCC(C(=O)NCCC3=CCCCC3)CC2)C1 (configuration not stated),0%,·,-1%
Cc1cccc(C)c1NC(=O)CCCCCC1NC(=O)NC1C (configuration not stated),0%,·,-13%
Oc1ccc2ccccc2c1N=Nc1ccccc1F,-2%,2%,10µM*
CCOc1ccc(CN(C)Cc2cc(=O)oc3cc(C)c(Cl)cc23)cc1,3%,-1%,5%
Cn1cc(CNCc2cnc3ccccn23)c(-c2ccc(Oc3ccccc3)cc2)n1,0%,4%,28µM*
CC1NC(=O)NC1CCCCCC(=O)NCCc1ccccc1 (configuration not stated),2%,-14%,1.5µM*
COC(=O)c1cnc(SC)nc1C,6%,2%,2.8µM*
Cc1cccc(NC(=O)CN(C)S(=O)(=O)c2cnc[nH]2)c1,6%,2%,6%
C[C@@]12CCC3[C@@](CCC4[C@@]3(C)CCC[C@@]4(C)C(=O)N3CCOCC3)(CC1=O)C2 (some centres not stated),1%,·,-1%
Cc1cc(C(C)(C)C)c(O)c(C(C)(C)C)c1,0%,5%,-3%
CC(C)Cn1c(N)c(C(=O)COC(=O)c2cc(-c3ccco3)nc3ccccc23)c(=O)n(C)c1=O,0%,?,-4%
O=C(Nc1ccccc1)c1cc(C2CCCN(C(=O)CCc3ccccc3)C2)on1 (configuration not stated),·,·,5%
CN(Cc1cc([N+](=O)[O-])ccc1Cl)C(=O)C[n+]1ccccc1,-3%,-3%,-9%
CCOc1cc(CNc2ccc(N3CCN(C(C)=O)CC3)cc2)cc(Br)c1OC,29%,-8%,?
O=C(c1ccc(-n2ccnc2)cc1)N1CCCC(CO)(Cc2cccc(Cl)c2)C1 (configuration not stated),1%,-14%,10%
COC1=C(Nc2ccc(OC)cc2)C(=O)c2ccccc2C1=O,·,2%,13µM*
CC1CCCN(C(=O)COC(=O)CNC(=O)c2sc3ccccc3c2Cl)C1 (configuration not stated),-3%,·,-3%
NC(=S)Nc1ccc(Cl)cc1Cl,0%,0%,-2%
CN(Cc1cn(C)nc1-c1ccc(Oc2ccccc2)cc1)Cc1cnc2ccccn12,-1%,-4%,-4%
SMILES,SARS PLP yeast,NS1 function inh,AMA1 RON2 block
CCOc1cc(CNc2ccc(N(C)C)cc2)cc(Br)c1OCC(=O)NC(C)(C)C,-22%,-19%,25µM*
O=S(=O)(O)c1cccc(N=Nc2c(O)ccc3ccccc23)c1,-1%,2%,-25%
CCN(CC)S(=O)(=O)c1ccc(N2CCc3cc(OC)c(OC)cc3C2)nc1,-6%,4%,-3%
O=S1(=O)CCOC[C@H](CC2CCCCC2)N1Cc1ccccc1Br,-11%,-11%,1%
O=C(O)c1ccc2nc(-c3ccco3)c(-c3ccco3)nc2c1,0%,9%,-17%
CCOc1ccc(OCCOC(=O)C2CCN(S(=O)(=O)c3ccc(C)c(C)c3)CC2)cc1,-8%,·,-16%
CC(NC(=O)c1ccccc1)C(=O)NC1CCCc2ccccc21 (configuration not stated),-1%,·,6%
COc1ccc(C2=NOC(C(=O)Nc3cccnc3Cl)C2)cc1 (configuration not stated),0%,-12%,-5%
COc1ccccc1NC(=O)c1ccc(Cl)c(S(=O)(=O)NCc2ccco2)c1,-4%,·,-8%
CCOc1ccc(N(C)Cc2cc(=O)oc3ccc(OCC)cc23)cc1,-5%,2%,25µM*
CCOc1cc(CNc2ccc(N3CCCC3)cc2)cc(Cl)c1OC,0%,8%,20µM*
Cc1ccc(CNS(=O)(=O)c2ccc3c(c2)NC(=O)C(C)S3)cc1 (configuration not stated),-1%,-5%,-17%
COc1ccc([C@]23Cc4cc(C#N)ccc4C(O2)c2c(c4ccc(OC)cc4oc2=O)O3)cc1,-2%[6.58 µM],6%,·
NCCc1cc(O)c(O)cc1O,·,·,0.79µM*
CN(C)c1ccc(CC(=O)N2CCCC(c3cc(C(=O)Nc4ccc(C(C)(C)C)cc4)no3)C2)cc1 (configuration not stated),·,·,13µM*
Cc1cc(O)c(Oc2cc(C)cc(O)c2O)c(O)c1,0%,4%,4.5µM*
CCOc1cc(CNc2cccc3ccccc23)cc(Br)c1OCC(=O)NC(C)(C)C,14%,19%,-9%
CC(C)Cc1cc(C(=O)N(C)C2CCCN(Cc3ccccc3F)C2)n(C)n1 (configuration not stated),10%,-4%,13%
O=C(Nc1cccc(C(F)(F)F)c1)c1ccc2nc(-c3ccco3)c(-c3ccco3)nc2c1,0%,5.6µM*,?
COC1=C(Nc2ccc(OC)cc2)C(=O)C(OC)=C(Nc2ccc(OC)cc2)C1=O,·,·,-2%
Cc1cccc(C(=O)Nc2cc(=O)n(C)c(=O)n2C)c1,11%,1%,6%
CCOc1cc(CNc2ccc(N3CCOCC3)cc2)cc(Br)c1OCC,-6%,7%,14µM*
CC(=O)OCC12COC3c4ccccc4OC(C)(CC1C)C3C2C (configuration not stated),-9%,·,-2%
COC(=O)c1cn(CCC#N)nc1-c1ccc2ccccc2c1,-1%,-10%,-9%
Oc1ccc2ccccc2c1N=Nc1ccccn1,-22%,-181%,10µM*
SMILES,SARS PLP yeast,NS1 function inh,AMA1 RON2 block
CCN(CC)c1ccc(NC2=C(Cl)C(=O)c3ccccc3C2=O)cc1,-69%,-13%,6.3µM*
CS(=O)(=O)c1ccc(NC(=O)CCN2C(=O)C3CCCCC3C2=O)cc1 (configuration not stated),-4%,·,-14%
c1ccc(-c2cn(C[C@H]3CC[C@H](Cn4cc(-c5ccccn5)nn4)O3)nn2)nc1,6%,23%,1µM*
COc1ccc(C(=O)NC(C)c2cnn(-c3ccccn3)c2C)o1 (configuration not stated),0%,24%,46%
CN(C)c1ccc(/C=C2/C[N+](C)(C)C/C(=C/c3ccc(N(C)C)cc3)C2=O)cc1,·,·,22µM*
Cn1c(=O)c(C(=O)COC(=O)c2cc(-c3ccco3)nc3ccccc23)c(N)n(Cc2ccccc2)c1=O,0%,8.9µM*,·
CCCCOP(=O)(c1ccc(N(C)C)cc1)C(Nc1ccccc1)c1ccccc1 (configuration not stated),-75%,-9%,?
CCOc1cc(CNc2ccc(N3CCCCC3)cc2)cc(Br)c1OCC(=O)NC(C)(C)C,-28%,-27%,20µM*
O=S(=O)(c1cccc(-c2csc(N/N=C/c3ccco3)n2)c1)N1CCOCC1,0%,5%,21%
O=C(OCC#CCSc1nnc(-c2cccc3ccccc23)s1)c1cccs1,2%,·,·
Cc1cccc(NC(=O)CC2C(=O)NCCN2C(=O)Nc2ccc(Cl)cc2)c1 (configuration not stated),-5%,15%,-1%
CCN1C(=O)[C@H]2[C@@H](c3ccc(-c4cccc(Cl)c4)cc3)N[C@@](Cc3ccccc3)(C(=O)OC)[C@H]2C1=O,-14%,·,-14%
